These results are taken from PubChem BioAssay AID1345085 (National Center for Advancing Translational Sciences (NCATS), 2018).

Records with an inconclusive call do not appear. Unmarked numbers belong to inactive results. The source made the active and inactive calls. Calls follow the shape of the dose curve; as a rule, active = well fitted cell-killing curve with a large enough effect; inconclusive = small, poorly fitted or top-dose-only effect, or effect the other way; inactive = no such curve, though single readings can be large or run the other way.
% is scaled to controls: 0 for no effect and ±100 for the full control effect; potency is read from the fitted curve at half-maximal effect.

The assay concerns Tov-21-G. The experiment in a line: Confirmatory qHTS for gynecologic anti-cancer compounds from libraries of approved drugs and bioactive compounds. Also: nearly all actives have a fitted effect of over 55% in size. Conditions: gynecologic cancer cell panel viability, ATPlite luminescence, 48 h; series mostly up to 57.7 µM; activity change, negative = viability loss: at the top concentration. In a few lines: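 Cells (1,000/well) were plated, left 16 h at 37 C/5% CO2, then given compound at 11 concentrations (1:3) from 57.5 uM to 0.977 nM for 48 h. ATPlite luminescence after 15 min at room temperature gave IC50 values.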
On the technique in general: In qHTS, concentration-response curves come from the screen itself.
`CCOc1ccccc1-n1c(C(C)N2CCN(C(=O)COc3ccc(Cl)cc3)CC2)nc2ccccc2c1=O` (stereo unspecified): the Potency was 1720 nM (active).

In the case of `CCN1CCN(C(=O)Cc2ccc(Nc3ncc(F)c(Nc4ccc(C(=O)Nc5ccccc5Cl)cc4)n3)cc2)CC1`, the “activity change, negative = viability loss” value is -3.78%.

Turning to `Cc1sc2c(c1C)C(c1ccc(Cl)cc1)=NC(CC(=O)OC(C)(C)C)c1nnc(C)n1-2` (stereo unspecified), the Potency was 1220 nM (active).

With `CCNC(=O)C[C@@H]1N=C(c2ccc(Cl)cc2)c2cc(OC)ccc2-n2c(C)nnc21`, the Potency was 685 nM (active).

Regarding `O=C(O)Cc1ccccc1`, the “activity change, negative = viability loss” value was 25.4%.

Regarding `C/C=C(/C)C(=O)O[C@H]1C(C)=C2[C@H]([C@@H]1OC(=O)CCCCCCC)[C@@](C)(OC(C)=O)C[C@H](OC(=O)CCC)[C@@]1(O)[C@H]2OC(=O)[C@@]1(C)O`, the Potency is 13700 nM (active).
